# Experimental data from the supplement of paper PMC10981050.
# Several values for one entry are separate records, joined by “and”; a condition that tells them apart may be missing. Identical values can stand only once. Counter-ions that a name gives are not always drawn.
# Assays:
# Assay in all cases: cell viability relative to vehicle control; higher = less cytotoxic
# Conditions in all cases: 10 µM
# K562 = system: K562
# Summary of the method: (§1)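 Screening covered the Selleck bioactive, kinase and epigenetic probe libraries, less identity-inconsistent compounds, on CRISPR-edited mutant clones and isogenic wild-type clones of four leukaemia lines. Cells, at 2000 per well in 50 µL medium, received a single 10 µM acoustically dispensed dose. After 48 h the supernatant was removed and CellTiter-Glo luminescence was read. Viability was analysed in Genedata Screener as percent of the on-plate vehicle control.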
# MARIMO = system: MARIMO
# Summary of the method: as §1
# MOLM14 = system: MOLM14
# Summary of the method: as §1
# OCI-AML2 = system: OCI-AML2
# Summary of the method: as §1
Structure (SMILES),cell viability (K562; SRSF2 genotype: SRSF2 P95H/wt),cell viability (K562; SRSF2 genotype: SRSF2 wt/wt) [%],cell viability (MARIMO; SRSF2 genotype: SRSF2 P95H/wt) [%],cell viability (MARIMO; SRSF2 genotype: SRSF2 wt/wt) [%],cell viability (MOLM14; SRSF2 genotype: SRSF2 P95H/wt) [%],cell viability (MOLM14; SRSF2 genotype: SRSF2 wt/wt) [%],cell viability (OCI-AML2; SRSF2 genotype: P95H/wt) [%],cell viability (OCI-AML2; SRSF2 genotype: wt/wt) [%]
CC[C@H](C)C(=O)O[C@H]1C[C@H](O)C=C2C=C[C@H](C)[C@H](CC[C@@H](O)C[C@@H](O)CC(=O)O)[C@H]21 [Pravastatin sodium],103% and 97.3%,92.3,95.2,103,104,102,91,105
CCCCCCCCCCCCCCCCCCCC(=O)O [Arachidic acid],95.7% and 93.1%,98.9,96,96.3,96.1,103,103,109
N#Cc1ccc(-c2csc(NN=C3CCCC3)n2)cc1 [Remodelin],76.6% and 86.8%,87.6,66.9,62.1,92.3,99.4,61,72.3
Cc1nccn1CC1CCc2c(c3ccccc3n2C)C1=O (stereo not given) [Ondansetron Hydrochloride Dihydrate],95.8% and 94.2%,91.5,95.9,108,97.4,97.4,88.6,99.1
Nc1[nH]cnc2ncnc1-2 [Adenine sulfate],108% and 94.6%,99.3,94.7,103,93.5,99.7,102,112
Cc1ccc(NC(=O)c2ccc(CN3CCN(C)CC3)cc2)cc1Nc1nc(-c2cccnc2)cs1 [Masitinib (AB1010)],6.35% and 18.8%,12.1,72.5,59.7,70.3,67.8,52,52.1
C=C(C)[C@@H]1CC[C@]2(C(=O)O)CC[C@]3(C)[C@H](CC[C@@H]4[C@@]5(C)CC[C@H](OC(=O)CC(C)(C)C(=O)O)C(C)(C)[C@@H]5CC[C@]43C)[C@@H]12 [Bevirimat],102% and 101%,99.7,107,107,106,103,97,108
"CCCS(=O)(=O)Nc1ccc(F)c(C(=O)c2c[nH]c3ncc(-c4ccc(Cl)cc4)cc23)c1F [Vemurafenib (PLX4032, RG7204)]",92.8% and 102%,94.8,92.6,106,102,108,111,105
CCOc1cn(-c2ccc(F)cc2C)nc1C(=O)Nc1ccc(Oc2ccnc3cc(OC)c(OC)cc23)c(F)c1,23.1% and 45.6%,25.2,89.3,90.4,24.9,19.6,48.1,52.9
CC[C@H](Nc1ncnc2[nH]cnc12)c1nc2cccc(F)c2c(=O)n1-c1ccccc1,84.3% and 82.3%,88.8,65.6,70.5,57.3,54.8,51.2,58.6
